Laboratory results: ChEMBL document CHEMBL3988442, “University of Dundee, Small-Polar-MMV Screening Library” (2021)
For some assays here: Measured potencies and affinities stand elsewhere.

Columns and labels:
Parameters in all cases: scale not given: direction of the effect not stated beside the values
[1] = target: Protein translocase subunit SecA (Escherichia coli (strain K12)) (UniProt P10408); experiment: Assay to Identify E. coli SecA ATPase Inhibitors; assay type: functional; details: 30 µM
[2] = target: T1, Ubiquitin-activating enzyme e1, putative (Leishmania donovani (strain BPK282A1)) (UniProt E9BSI1); experiment: Leishmania donovani Ubiquitin Activating Enzyme (LdE1); assay type: functional; details: 30 µM
T1 sequence (whole entry): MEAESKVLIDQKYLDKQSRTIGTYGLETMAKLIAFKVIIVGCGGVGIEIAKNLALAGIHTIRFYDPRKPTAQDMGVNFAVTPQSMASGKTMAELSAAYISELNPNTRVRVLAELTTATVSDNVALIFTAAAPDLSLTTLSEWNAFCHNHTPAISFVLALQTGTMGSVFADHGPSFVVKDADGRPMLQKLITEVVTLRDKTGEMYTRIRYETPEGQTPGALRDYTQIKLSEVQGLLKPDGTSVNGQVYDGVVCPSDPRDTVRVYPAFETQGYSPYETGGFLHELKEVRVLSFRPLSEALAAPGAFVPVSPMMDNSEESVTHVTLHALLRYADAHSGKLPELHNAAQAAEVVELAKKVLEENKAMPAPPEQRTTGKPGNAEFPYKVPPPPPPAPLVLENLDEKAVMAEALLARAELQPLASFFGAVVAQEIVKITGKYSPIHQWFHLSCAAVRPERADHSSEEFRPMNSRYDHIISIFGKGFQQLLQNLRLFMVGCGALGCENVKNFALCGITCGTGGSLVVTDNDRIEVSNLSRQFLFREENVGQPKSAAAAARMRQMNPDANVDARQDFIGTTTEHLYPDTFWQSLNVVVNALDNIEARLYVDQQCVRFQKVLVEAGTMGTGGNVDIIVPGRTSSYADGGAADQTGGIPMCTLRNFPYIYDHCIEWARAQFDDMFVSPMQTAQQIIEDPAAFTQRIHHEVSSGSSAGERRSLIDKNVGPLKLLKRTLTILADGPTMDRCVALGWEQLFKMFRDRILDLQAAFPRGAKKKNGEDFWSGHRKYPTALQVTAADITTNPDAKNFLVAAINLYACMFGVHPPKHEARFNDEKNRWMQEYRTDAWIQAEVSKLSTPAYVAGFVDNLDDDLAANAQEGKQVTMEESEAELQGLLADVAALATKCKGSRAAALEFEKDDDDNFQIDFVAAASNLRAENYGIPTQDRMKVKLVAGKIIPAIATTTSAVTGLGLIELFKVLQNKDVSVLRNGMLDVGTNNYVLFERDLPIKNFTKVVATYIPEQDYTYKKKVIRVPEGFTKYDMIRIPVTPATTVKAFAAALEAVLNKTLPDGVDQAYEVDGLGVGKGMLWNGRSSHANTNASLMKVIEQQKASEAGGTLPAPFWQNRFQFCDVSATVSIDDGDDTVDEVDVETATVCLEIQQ

[3] = target: AMP-activated protein kinase, AMPK (Homo sapiens) (UniProt P54646+O43741+P54619+Q9UGJ0+Q9Y478+Q13131+Q9UGI9); experiment: AMP-dependent Kinase enzyme assay. An in vitro enzyme assay that detects ADP turnover that is directly proportional to AMPK activity. This uses naive AMPK that is activated during the assay with MK-8722; assay type: functional; details: 30 µM
[4] = target: Sialic acid-binding Ig-like lectin 9 (Homo sapiens) (UniProt Q9Y336); experiment: Hs-Siglec9 ALPHAscreen SOP 20170721; details: 10 µM
Trypanosoma cruzi = experiment: Trypanosoma cruzi phosphomannomutase and mannose-1-phosphate guanylyltransferase assay; assay type: functional; details: 10 µM
[5] = target: T2, Arginase-2, mitochondrial (Homo sapiens) (UniProt P78540); experiment: in vitro enzyme assay to detect the production of urea directly proportional to the activity of Arginase II; assay type: functional; details: 33.3 µM; also: in the data most compounds retested in dose-response had high values
T2 sequence (whole entry): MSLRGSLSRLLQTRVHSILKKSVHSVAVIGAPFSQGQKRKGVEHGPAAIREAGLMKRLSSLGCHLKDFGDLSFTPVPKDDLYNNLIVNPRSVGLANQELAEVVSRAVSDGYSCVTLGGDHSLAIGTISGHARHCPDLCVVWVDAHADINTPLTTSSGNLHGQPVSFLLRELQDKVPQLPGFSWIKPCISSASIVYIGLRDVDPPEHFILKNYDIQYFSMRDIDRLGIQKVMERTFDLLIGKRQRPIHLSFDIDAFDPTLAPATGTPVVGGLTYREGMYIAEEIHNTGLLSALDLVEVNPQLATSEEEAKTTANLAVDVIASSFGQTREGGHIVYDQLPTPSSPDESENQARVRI

[6] = target: T3, Proteasome subunit beta (Trypanosoma cruzi) (UniProt O96673); experiment: Trypanosoma cruzi proteasome chymotrypsin-like activity (TcProtChymo) assay.; also: in the data most compounds retested in dose-response had high values; assay type: functional; details: 9.37 µM
T3 sequence (whole entry): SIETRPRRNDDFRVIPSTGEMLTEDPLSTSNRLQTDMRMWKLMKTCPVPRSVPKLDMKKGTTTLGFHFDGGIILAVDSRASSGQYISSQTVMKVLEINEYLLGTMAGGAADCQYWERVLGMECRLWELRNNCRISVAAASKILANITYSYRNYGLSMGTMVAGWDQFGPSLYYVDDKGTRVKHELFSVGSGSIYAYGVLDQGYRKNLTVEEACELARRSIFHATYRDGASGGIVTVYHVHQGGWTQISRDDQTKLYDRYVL

Homo sapiens = species on record: Homo sapiens; experiment: To identify inhibition of the IFN signalling (Jak-Stat) pathway via expression of an eGFP reporter gene under the control of an IFN-stimulated response element (ISRE) containing MxA promoter.; assay type: functional; details: 30 µM
[7] = target: T4, Tyrosyl-tRNA synthetase, putative (Trypanosoma cruzi (strain CL Brener)) (UniProt Q4DSP6); experiment: Trypanosoma cruzi tyrosyl tRNA synthetase (TcYRS) _High Tyrosine SOP; assay type: functional; details: 30 µM; also: in the data most compounds retested in dose-response had high values
T4 sequence (whole entry): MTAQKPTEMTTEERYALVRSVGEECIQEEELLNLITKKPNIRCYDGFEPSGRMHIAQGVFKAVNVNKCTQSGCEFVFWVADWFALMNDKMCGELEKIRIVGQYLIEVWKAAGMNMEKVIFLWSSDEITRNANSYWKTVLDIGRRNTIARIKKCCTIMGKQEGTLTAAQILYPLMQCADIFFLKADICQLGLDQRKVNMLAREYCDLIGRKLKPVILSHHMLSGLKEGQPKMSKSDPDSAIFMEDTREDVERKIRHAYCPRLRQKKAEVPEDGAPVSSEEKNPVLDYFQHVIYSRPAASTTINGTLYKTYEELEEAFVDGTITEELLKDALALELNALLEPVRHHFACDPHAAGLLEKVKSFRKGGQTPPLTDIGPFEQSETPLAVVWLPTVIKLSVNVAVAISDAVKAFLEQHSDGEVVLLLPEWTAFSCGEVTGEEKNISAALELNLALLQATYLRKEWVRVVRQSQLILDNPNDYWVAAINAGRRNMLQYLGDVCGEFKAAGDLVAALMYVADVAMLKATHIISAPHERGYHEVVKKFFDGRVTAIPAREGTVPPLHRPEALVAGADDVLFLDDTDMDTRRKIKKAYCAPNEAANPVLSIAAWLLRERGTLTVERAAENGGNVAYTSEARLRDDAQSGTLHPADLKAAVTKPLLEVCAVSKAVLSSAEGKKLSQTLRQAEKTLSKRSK

[8] = target: T4, Tyrosyl-tRNA synthetase, putative (Trypanosoma cruzi (strain CL Brener)); experiment: Trypanosoma cruzi tyrosyl tRNA synthetase (TcYRS) SOP; assay type: functional; details: 30 µM
[9] = target: Chromo domain-containing protein 1 (Saccharomyces cerevisiae (strain ATCC 204508 / S288c) (Baker's yeast)) (UniProt P32657); experiment: ScCHD-1 Enzyme Inhibition Assay; assay type: functional; details: 30 µM; also: in the data most compounds retested in dose-response had high values
Sequence of Chromo domain-containing protein 1 (Saccharomyces cerevisiae (strain ATCC 204508 / S288c) (Baker's yeast)) (P32657 whole entry, the tested form may be a part): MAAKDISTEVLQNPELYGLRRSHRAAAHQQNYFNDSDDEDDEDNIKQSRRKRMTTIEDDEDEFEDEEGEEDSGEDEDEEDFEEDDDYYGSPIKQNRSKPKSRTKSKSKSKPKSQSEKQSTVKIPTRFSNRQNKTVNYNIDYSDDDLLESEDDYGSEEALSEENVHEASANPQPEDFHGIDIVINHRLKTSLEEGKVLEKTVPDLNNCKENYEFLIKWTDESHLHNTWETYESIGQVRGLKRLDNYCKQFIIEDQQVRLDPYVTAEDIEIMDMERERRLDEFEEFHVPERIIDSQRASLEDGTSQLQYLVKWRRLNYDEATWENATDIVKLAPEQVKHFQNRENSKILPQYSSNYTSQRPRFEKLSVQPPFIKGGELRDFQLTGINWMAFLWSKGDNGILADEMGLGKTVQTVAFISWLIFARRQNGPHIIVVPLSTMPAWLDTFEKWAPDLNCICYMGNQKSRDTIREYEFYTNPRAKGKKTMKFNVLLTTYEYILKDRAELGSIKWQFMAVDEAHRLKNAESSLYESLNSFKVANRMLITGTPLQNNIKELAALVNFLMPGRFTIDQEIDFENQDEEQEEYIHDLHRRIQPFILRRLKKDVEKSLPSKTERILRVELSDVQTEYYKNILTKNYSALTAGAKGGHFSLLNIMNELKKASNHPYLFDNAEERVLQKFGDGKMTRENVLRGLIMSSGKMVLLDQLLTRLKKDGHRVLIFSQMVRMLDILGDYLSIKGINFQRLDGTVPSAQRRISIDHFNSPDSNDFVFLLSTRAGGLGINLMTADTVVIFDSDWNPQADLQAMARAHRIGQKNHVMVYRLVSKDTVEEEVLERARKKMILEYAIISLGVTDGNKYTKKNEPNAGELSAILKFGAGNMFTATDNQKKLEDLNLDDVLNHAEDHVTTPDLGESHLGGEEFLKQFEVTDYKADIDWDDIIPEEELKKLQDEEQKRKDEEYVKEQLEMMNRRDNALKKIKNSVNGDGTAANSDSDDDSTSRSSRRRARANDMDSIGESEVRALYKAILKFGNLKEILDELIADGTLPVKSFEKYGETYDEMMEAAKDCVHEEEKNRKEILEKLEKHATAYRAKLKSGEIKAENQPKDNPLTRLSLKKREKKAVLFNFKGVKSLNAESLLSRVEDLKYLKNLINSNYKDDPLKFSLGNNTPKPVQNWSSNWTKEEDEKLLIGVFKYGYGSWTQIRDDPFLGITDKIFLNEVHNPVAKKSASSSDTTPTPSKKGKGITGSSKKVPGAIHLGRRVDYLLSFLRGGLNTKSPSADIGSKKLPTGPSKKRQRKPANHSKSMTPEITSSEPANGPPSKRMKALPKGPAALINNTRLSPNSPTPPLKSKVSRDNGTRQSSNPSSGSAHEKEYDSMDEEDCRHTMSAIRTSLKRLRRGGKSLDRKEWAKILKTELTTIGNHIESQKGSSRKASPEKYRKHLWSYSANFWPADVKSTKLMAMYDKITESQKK

Sequence of Sialic acid-binding Ig-like lectin 9 (Homo sapiens) (Q9Y336 whole entry): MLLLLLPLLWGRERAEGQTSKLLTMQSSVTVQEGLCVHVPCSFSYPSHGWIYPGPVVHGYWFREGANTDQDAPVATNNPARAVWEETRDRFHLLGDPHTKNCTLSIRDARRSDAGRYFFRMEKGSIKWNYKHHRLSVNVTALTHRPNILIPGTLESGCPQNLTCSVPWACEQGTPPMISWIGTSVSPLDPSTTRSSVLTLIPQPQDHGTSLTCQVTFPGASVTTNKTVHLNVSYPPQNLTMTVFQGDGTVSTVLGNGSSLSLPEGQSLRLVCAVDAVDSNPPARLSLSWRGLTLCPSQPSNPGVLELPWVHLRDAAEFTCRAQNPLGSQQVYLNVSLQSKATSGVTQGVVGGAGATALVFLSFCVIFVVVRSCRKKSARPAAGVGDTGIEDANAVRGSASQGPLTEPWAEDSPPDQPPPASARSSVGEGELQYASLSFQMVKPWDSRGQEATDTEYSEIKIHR
Sequence of Protein translocase subunit SecA (Escherichia coli (strain K12)) (P10408 whole entry): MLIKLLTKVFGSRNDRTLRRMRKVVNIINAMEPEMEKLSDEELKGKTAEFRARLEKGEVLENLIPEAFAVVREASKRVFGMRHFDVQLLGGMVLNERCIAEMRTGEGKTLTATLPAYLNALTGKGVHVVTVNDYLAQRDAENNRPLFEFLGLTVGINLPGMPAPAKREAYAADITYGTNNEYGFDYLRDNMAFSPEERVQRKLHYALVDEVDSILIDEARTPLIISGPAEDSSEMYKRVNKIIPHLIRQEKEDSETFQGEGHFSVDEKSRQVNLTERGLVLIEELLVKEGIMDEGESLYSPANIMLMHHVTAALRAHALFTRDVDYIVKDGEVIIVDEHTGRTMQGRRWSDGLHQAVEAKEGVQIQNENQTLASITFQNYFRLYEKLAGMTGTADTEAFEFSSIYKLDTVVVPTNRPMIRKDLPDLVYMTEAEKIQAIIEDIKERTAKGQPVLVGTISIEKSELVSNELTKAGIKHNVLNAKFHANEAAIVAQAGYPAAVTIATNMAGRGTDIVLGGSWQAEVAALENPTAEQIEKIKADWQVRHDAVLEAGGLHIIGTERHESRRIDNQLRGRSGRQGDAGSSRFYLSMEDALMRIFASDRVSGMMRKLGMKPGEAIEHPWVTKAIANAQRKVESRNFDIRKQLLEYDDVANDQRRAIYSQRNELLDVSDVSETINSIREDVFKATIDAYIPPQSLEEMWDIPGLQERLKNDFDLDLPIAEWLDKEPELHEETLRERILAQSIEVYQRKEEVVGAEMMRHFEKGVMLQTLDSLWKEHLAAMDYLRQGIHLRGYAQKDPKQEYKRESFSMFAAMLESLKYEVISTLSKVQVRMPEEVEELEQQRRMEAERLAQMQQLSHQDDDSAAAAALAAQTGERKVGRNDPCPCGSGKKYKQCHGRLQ

Row | Compound | Percent Effect [1] [%] | Percent Effect [2] [%] | Percent Effect [3] [%] | Percent Effect [4] [%] | Percent Effect (Trypanosoma cruzi) [%] | Percent Effect [5] [%] | Percent Effect [6] [%] | Percent Effect (Homo sapiens) [%] | Percent Effect [7] [%] | Percent Effect [8] [%] | Percent Effect [9] [%]
1 | CCn1nc(CC(C)C)cc1C(=O)NCCn1cccc1 | -6.33 | -1.39 | 1.75 | 1.17 | -3.01 | -3.09 | 11.6 | -24.3 | 0 | -2.56 | 1.57
2 | Clc1ccccc1-c1nc(CNCCn2cccn2)cs1 | -1.85 | -15.8 | 2.49 | -0.874 | 9.02 | 0.383 | 10.9 | 13.7 | 9.31 | 17.1 | 14.2
3 | CCOC(=O)NC(C(=O)NCc1ccc(N2CCCCC2)nc1)C(C)C (configuration not stated) | -0.611 | 13.5 | -4 | -4.82 | -5.94 | 0 | 13.9 | 28.9 | 3.45 | 16.1 | -3.65
4 | O=C(NC1CCN(c2snc3ccccc23)CC1)C1CCC1 | -4.68 | 16.5 | -3.67 | 3.44 | -1.74 | -1.07 | 9.43 | 21.9 | 4.17 | 20.2 | -33
5 | Cc1ccc(CN2CCC[C@]3(C(=O)O)CN(c4ncccn4)C[C@@H]3C2)o1 | -3.35 | 5.33 | -3.88 | 3.31 | 0.579 | -39.6 | 3.59 | -0.723 | 5.21 | -15 | -7.67
6 | CC(c1nc(C(C)(C)C)no1)N1CCN(CC(=O)N2CCOCC2)CC1 (configuration not stated) | -3.63 | 0 | 1.02 | 12.9 | -1.66 | -1.18 | 10.1 | 0.488 | 2.13 | 2.6 | 1.93
7 | Cc1nc(CN2CCCC(NCc3c(C)nc4sccn34)C2)no1 (configuration not stated) | -2.09 | 5.2 | -2.06 | -6.92 | -1.31 | 0.712 | 15.9 | 45.2 | 10.7 | 19.5 | -6.87
8 | CC(C)c1nc(C(=O)N2CCOCC2CC(=O)c2ccco2)c[nH]1 (configuration not stated) | 2.93 | -2.63 | 4.64 | 2.67 | 0.682 | 0 | 8.92 | -8.33 | 5.32 | 0 | 1.37
9 | CC(=O)NCCNC(=O)c1cnc(-c2ccccc2)nc1 | -2.95 | 2.7 | 0.346 | 11.7 | -4.59 | 4.22 | 3.35 | 0.496 | 6.45 | 11.1 | -5.21
10 | Cc1cn(-c2ccccc2)nc1NS(=O)(=O)c1cccc(C(=O)O)c1 | -4.24 | 0 | 9.15 | -6.49 | -9.01 | 5 | 14.4 | 10.4 | -5.38 | -5 | -7.14
11 | CC(C)N(C)Cc1cn2c(n1)CN(C(=O)Cc1ccsc1)CC2 | -5.71 | 2.74 | 3.83 | 1.25 | -2.78 | -2 | 7.28 | -1.74 | 5.21 | 6.17 | -0.437
12 | CC(C)N1CC(C(=O)NCCc2csc(-c3ccncc3)n2)CC1=O (configuration not stated) | -0.366 | 20.8 | 5.98 | -0.897 | 2.26 | -11 | 14.3 | 21 | 6.45 | 16.1 | -6.34
13 | CNC(=O)c1cccc(CNC(=O)C2CC(=O)N(CCN(C)C)C2)c1 (configuration not stated) | -5.39 | 5.33 | 4.48 | 0.817 | -2.63 | -1.04 | 12.2 | 14.1 | 3.83 | 6.17 | -3.88
14 | O=C(C1CCOCC1)N1CCc2ncnc(-c3ccc(F)cc3)c2CC1 | -1.29 | 2.67 | 4.73 | 2.72 | -1.35 | -2.33 | 8.89 | -4.53 | 0 | -2.5 | -3.02
15 | O=C(CN1CCC(c2cccc(F)c2)C1)NCc1ccco1 (configuration not stated) | -1.81 | 21.1 | 4.1 | -1.87 | 6.01 | -1.53 | 14.4 | 27.6 | 7.35 | 24.4 | -8.76
16 | Cc1nnc(Nc2cccc(C3CCN(CCO)CC3)n2)s1 | -1.13 | 13.3 | 4.79 | -2.96 | 1.38 | 1.63 | 4.85 | 11.5 | 6.38 | 14.1 | -3.37
17 | Cc1ncsc1C(=O)Nc1cccc(OCC(F)F)n1 | -4.44 | 2.63 | 10.6 | 1.18 | -4.19 | -8.28 | 22.5 | 31.7 | 3.19 | 7.79 | -0.476
18 | CC(=O)N1CCCC(c2cnc(-c3c(C)nn(C)c3C)cn2)C1 (configuration not stated) | -2.17 | 0 | 6.16 | -0.374 | -2.17 | -1.17 | -4.67 | 8.02 | 2.13 | 6.41 | -1.64
19 | O=C(c1cnc(-c2cccs2)s1)N1CCCN2CCCC2C1 (configuration not stated) | -2 | 5.41 | -8.71 | -6.92 | -2.36 | -16 | 12.6 | -1.67 | 4.43 | 23.5 | -7.67
20 | COc1c(CNC2CCN(C(C)(C)C)CC2)c(C(C)C)nn1C | -3.54 | 10.5 | -6.9 | -3.36 | 6.07 | -2.52 | 4.65 | -8.8 | 12.3 | 16.1 | -1.24
21 | CC(C)COC(C)C(=O)NCc1ccc(N(C)C)cc1 (configuration not stated) | -2.38 | 23.4 | 3.83 | -18.6 | 2.06 | -2.32 | 23.4 | 5.87 | 5.71 | 30.6 | -26.1
22 | COCCOc1ccccc1C(=O)N1CCCCC1c1nccs1 (configuration not stated) | -5.08 | 5.41 | -31.5 | 16.3 | 7.45 | -2.81 | 2.52 | -0.874 | 4.43 | 11.1 | -14.3
